Here are results for 8 molecules from PubChem BioAssay.

In assay [1] the test system is Wnt5a (protein binding on small-molecule microarray). In words: small molecules binding Wnt5a protein – biophysical, small-molecule microarray, 635/667 nm fluorescence, primary screen (AID 1142).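 Also: fluorescence read at 667 nm with signal to noise per printed feature.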 The conditions noted are these: 635 nm fluorescence, higher = more signal.
The nature of assay [2]: ATP-based viability of Huh7 replicon cells – cell-based, CellTiter-Glo luminescence, basal, 48 h, cytotoxicity control for HCV replication inhibitor project, primary screen (AID 1143).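 Also: Huh7 hepatoma cells carrying a hepatitis C replication reporter with no stimulus; test concentration not given here.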 Conditions: higher = more signal, called active from +8 up or from −8 down.
Assay [3] in a line: Pseudomonas biofilm growth suppression – PAO1 strain, BacTiter-Glo luminescence, LB-PBS, primary screen (AID 1144). The conditions noted are these: P. aeruginosa PAO1 biofilm, 12 h, higher = more signal.
Assay [4] in a line: basal CRE-LacZ reporter activity in PC12 – cell-based, unstimulated, primary screen (AID 1145). Conditions: no forskolin, luminescence, 4.5 h, higher = more signal, called active from +8 up or from −8 down.
Assay [5] can be described thus: forskolin-driven CRE-LacZ activity in PC12 – cell-based, CRE-LacZ reporter, forskolin-stimulated, primary screen (AID 1146).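 Also: PC12 cells with 6xCRE LacZ reporter stimulated by forskolin 10 µM; beta-galactosidase reporter signal reflecting CREB driven transcription.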 The conditions noted are these: luminescence, 4.5 h, higher = more signal, called active from +8 up or from −8 down.
Assay [6] deals with Streptavidin (Streptomyces avidinii) (UniProt P22629). In words: compounds binding control protein streptavidin – biophysical, small-molecule microarray, 635/667 nm fluorescence, artefact control for SMM compound annotation, primary screen (AID 1147).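 Also: signal reflects streptavidin binding to arrayed compounds as a control protein.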 The conditions noted are these: higher = more signal.
Chain of Streptavidin (Streptomyces avidinii) (P22629 whole entry, looked up): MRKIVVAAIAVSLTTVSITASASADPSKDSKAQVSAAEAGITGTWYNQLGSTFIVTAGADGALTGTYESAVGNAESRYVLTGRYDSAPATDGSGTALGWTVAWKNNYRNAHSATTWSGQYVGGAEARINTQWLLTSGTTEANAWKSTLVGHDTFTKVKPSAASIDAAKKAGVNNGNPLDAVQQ
Assay [7] is described as follows: probe aInhba binding on compound microarray – biochemical, small-molecule microarray, 635/667 nm fluorescence, primary screen (AID 1148).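 Also: score merges 667nm spot fluorescence with signal-to-noise for antibody binding to printed compounds.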 Conditions: higher = more signal.
In assay [8] the target is Torsin-1A (Homo sapiens) (UniProt O14656). In words: TOR1A wild-type binding on microarray – cell lysate, small-molecule microarray, lysate, 635/667 nm, primary screen (AID 1149). Conditions: COS7 hTOR1A-WT lysate, 635 nm fluorescence, higher = more signal.
Chain of Torsin-1A (Homo sapiens) (O14656 whole entry, looked up): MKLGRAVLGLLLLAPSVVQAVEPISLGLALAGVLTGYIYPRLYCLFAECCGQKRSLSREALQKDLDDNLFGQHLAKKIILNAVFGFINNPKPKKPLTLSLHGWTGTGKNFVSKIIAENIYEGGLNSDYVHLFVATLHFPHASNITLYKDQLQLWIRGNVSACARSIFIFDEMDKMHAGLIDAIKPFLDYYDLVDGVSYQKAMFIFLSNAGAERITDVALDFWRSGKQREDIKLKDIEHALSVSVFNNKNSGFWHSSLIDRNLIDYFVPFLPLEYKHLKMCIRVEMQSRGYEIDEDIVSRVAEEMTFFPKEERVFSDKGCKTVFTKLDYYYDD
The target is the same in assay [9]. In words: torsin A mutant lysate binding on microarrays – cell lysate, small-molecule microarray, COS7 lysate, 635/667 nm fluorescence, primary screen (AID 1150).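 Also: score pools 667 nm emission and signal to noise measuring lysate protein binding.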 The conditions noted are these: COS7 hTOR1A mutant lysate, 635 nm fluorescence, higher = more signal.
In assay [10] the test system is Sonic hedgehog protein (Shh). In words: Sonic hedgehog microarray binding compounds – biochemical, small-molecule microarray, 635/667 nm fluorescence, primary screen (AID 1151).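 Also: Shh protein binding to compounds spotted on small-molecule microarray slides; score combines spot fluorescence intensity with signal-to-noise across triplicate slides.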 The conditions noted are these: 635 nm fluorescence, higher = more signal.
Assay [11] in a line: optical density shifts of acrAB sulA E. coli – strain DRC41, OD650, 48 h, E. coli filamentation inducer project, primary screen (AID 1152).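 Also: E. coli MC1000 strain DRC41 lacking acrAB efflux pump and sulA.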 The conditions noted are these: higher = more signal, called active from +8 up or from −8 down.
The nature of assay [12]: probe aLefty1 binding on compound microarray – biochemical, small-molecule microarray, 635/667 nm fluorescence, primary screen (AID 1153).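 Also: score merges spot fluorescence with signal-to-noise ratio from the scanned slide images.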 Conditions: higher = more signal.
The nature of assay [13]: plasmodial surface anion channel blockers, osmotic lysis – cell-based, P. falciparum Indochina, OD700, 1 h, primary screen (AID 1154). Conditions: P. falciparum Indochina infected RBC osmotic lysis, higher = more signal, called active from +8 up or from −8 down.
A short description of assay [14]: plasmodial surface anion channel blockers, osmotic lysis – cell-based, P. falciparum Indochina, OD700, 2 h, primary screen (AID 1155).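 Also: lysis reports solute entry through the parasite surface anion channel PSAC.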 Conditions: P. falciparum Indochina infected erythrocytes, higher = more signal, called active from +8 up or from −8 down.
Assay [15] can be described thus: changes in parasitized red cell lysis, either direction – P. falciparum Indochina, OD700, 3 h, PSAC antagonist project, primary screen (AID 1156). Conditions: P. falciparum-infected erythrocytes, osmotic lysis, higher = more signal, called active from +8 up or from −8 down.
The nature of assay [16]: plasmodial surface anion channel blockers, osmotic lysis – cell-based, P. falciparum Indochina, OD700, 18 h, primary screen (AID 1157). The conditions noted are these: P. falciparum Indochina infected erythrocytes, osmotic lysis OD700, 18 h; higher = more signal, called active from +8 up or from −8 down.
A short description of assay [17]: S6 kinase pathway phospho-S6 level changes – cell-based, A549, cytoblot, luminescence, serum-stimulated, primary screen (AID 1158).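 Also: serum-stimulated A549 lung adenocarcinoma cells; signal is phosphorylated S6 detected by cytoblot immunostaining with HRP secondary.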 The conditions noted are these: 5 h, higher = more signal.
The target of assay [18] is NADPH oxidase 2 (Homo sapiens) (UniProt P04839). In words: compounds shifting NOX2 Amplex Red fluorescence – cell-based, HEK293-NOX2, PMA-stimulated, NOX inhibitor project, primary screen (AID 1159). Also: test concentration not given here. The conditions noted are these: 45 min, higher = more signal, called active from +8 up or from −8 down.
Chain of NADPH oxidase 2 (Homo sapiens) (P04839 whole entry, looked up): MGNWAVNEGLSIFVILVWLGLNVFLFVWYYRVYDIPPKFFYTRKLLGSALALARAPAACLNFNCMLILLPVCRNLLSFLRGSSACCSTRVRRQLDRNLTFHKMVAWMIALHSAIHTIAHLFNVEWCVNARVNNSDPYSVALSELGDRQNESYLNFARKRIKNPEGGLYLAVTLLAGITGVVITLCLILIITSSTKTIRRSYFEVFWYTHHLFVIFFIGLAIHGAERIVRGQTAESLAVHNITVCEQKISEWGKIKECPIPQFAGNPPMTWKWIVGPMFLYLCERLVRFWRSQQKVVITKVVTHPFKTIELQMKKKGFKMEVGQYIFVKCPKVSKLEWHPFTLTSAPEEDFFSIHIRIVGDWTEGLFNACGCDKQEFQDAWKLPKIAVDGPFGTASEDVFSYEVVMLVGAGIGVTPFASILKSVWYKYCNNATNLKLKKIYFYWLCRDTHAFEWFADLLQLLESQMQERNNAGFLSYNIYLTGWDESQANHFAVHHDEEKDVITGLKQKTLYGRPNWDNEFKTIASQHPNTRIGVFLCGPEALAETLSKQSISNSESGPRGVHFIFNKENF
Assay [19] addresses NADPH oxidase 4 (Homo sapiens) (UniProt Q9NPH5). In words: compounds shifting NOX4 Amplex Red fluorescence – cell-based, HEK293-NOX4, tetracycline-induced, NOX inhibitor project, primary screen (AID 1160). The conditions noted are these: HEK293-NOX4, Amplex Red H2O2 fluorescence, 45 min; higher = more signal, called active from +8 up or from −8 down.
For assay [20], the target named is NADPH oxidase 5 (Homo sapiens) (UniProt Q96PH1). In words: compounds shifting NOX5 Amplex Red fluorescence – cell-based, HEK293-NOX5, NOX inhibitor project, primary screen (AID 1161). The conditions noted are these: HEK293-NOX5, ionomycin, 45 min, higher = more signal.
Chain of NADPH oxidase 5 (Homo sapiens) (Q96PH1 whole entry, looked up): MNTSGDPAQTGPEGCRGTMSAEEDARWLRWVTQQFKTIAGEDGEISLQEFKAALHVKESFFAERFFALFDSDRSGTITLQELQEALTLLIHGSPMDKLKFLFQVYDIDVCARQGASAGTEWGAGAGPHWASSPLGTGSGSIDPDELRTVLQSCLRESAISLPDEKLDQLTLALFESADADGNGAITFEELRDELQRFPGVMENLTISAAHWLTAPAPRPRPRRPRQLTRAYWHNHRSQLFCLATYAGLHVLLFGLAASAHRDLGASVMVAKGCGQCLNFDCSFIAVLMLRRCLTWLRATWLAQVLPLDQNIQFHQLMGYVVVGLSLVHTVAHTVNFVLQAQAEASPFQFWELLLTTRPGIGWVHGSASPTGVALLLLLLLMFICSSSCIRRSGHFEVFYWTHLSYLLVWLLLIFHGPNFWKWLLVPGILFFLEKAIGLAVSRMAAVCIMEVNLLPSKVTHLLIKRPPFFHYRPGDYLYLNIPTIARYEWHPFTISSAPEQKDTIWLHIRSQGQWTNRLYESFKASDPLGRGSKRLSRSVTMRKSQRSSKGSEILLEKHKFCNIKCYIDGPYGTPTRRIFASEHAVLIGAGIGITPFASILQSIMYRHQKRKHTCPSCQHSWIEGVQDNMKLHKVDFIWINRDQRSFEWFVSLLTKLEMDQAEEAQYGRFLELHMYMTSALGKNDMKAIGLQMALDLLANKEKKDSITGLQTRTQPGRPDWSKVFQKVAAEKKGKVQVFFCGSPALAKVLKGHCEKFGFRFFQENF

Calls of active or inactive are those of the source. Unless noted, no rule for the calls is given here.

Chain of NADPH oxidase 4 (Homo sapiens) (Q9NPH5 whole entry, looked up): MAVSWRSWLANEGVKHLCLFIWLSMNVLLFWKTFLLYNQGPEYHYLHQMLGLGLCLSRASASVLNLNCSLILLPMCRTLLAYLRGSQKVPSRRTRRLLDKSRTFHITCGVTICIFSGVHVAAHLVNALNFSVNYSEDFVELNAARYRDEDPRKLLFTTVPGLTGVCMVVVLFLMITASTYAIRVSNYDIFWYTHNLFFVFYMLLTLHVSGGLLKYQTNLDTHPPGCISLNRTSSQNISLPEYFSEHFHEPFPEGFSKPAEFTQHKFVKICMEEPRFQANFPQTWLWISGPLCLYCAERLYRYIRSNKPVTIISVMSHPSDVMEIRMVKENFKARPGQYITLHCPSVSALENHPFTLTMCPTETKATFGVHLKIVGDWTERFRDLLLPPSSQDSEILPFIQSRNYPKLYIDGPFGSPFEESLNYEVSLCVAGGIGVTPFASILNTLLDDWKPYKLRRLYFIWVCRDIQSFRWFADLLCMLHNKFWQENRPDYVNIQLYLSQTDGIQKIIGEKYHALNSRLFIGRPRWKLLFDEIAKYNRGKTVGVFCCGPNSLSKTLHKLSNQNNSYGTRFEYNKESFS

Consider `CC(C)C(O)C1C=CC2C(=O)NC(=O)C2N1Nc1ccc(Cl)cc1Cl` (stereo not given), for which the composite z-score is -0.0055 in assay [1]; -0.204 in assay [6]; -0.0791 in assay [7]; 0.41 with Torsin-1A (Homo sapiens) [8]; 0.794 in the assay with Torsin-1A (Homo sapiens) [9]; 0.292 in assay [10]. Besides, the composite z-score in assay [12] was -0.114. In addition, the z-score is -0.158 (inactive) in assay [2]; 0.0631 (inactive) in assay [3]; 0.246 (inactive) in [4]; 0.0675 (inactive) in assay [5]; -1.3 (inactive) in assay [11]; 1.41 (inactive) in [13]. For the same molecule, the z-score is 0.648 (inactive) in assay [14]; -0.782 (inactive) in assay [15]; 0.997 (inactive) in assay [16]; -1.23 in assay [17]; -0.714 (inactive) in [18]; -4.39 (inactive) in assay [19]. The z-score in [20] was -3.83.

As for `COc1ccc(CCNC(=O)[C@@]2(C)c3ccccc3C(=O)N(C(C)C)[C@H]2c2ccc(CO)cc2)cc1`, the composite z-score in assay [1] was 0.435; in assay [6] it was 0.454; in assay [7], -0.102; with Torsin-1A (Homo sapiens) [8], 0.0534; with Torsin-1A (Homo sapiens) [9], -0.176; in [10], 0.794. The composite z-score in assay [12] is -0.28. Moreover, the z-score in [2] is -1.03 (inactive); in [3], 1.08 (inactive); in assay [4], 0.827 (inactive); in assay [5] it was 0.727 (inactive); in assay [11], 0.312 (inactive); in [13] it was 1.66 (inactive). Besides, the z-score in assay [14] was 0.133 (inactive); in [15], 0.386 (inactive); in assay [16] it was -0.0145 (inactive); in [17], -0.441; in [18], -1.12 (inactive); in assay [19] it was -0.479 (inactive). Moreover, in [20], the z-score is -0.224.

Regarding `C=CCN1C(=O)[C@@]2(Cc3ccccc31)N=C(c1ccc(OCCCO)cc1)O[C@H]2c1ccccc1`, the composite z-score in assay [1] came to 0.344; in assay [6] it was 0.0866; in [7], 0.195; with Torsin-1A (Homo sapiens) [8] it was 0.698; with Torsin-1A (Homo sapiens) [9], 0.855; in assay [10], 1.14. In [12], the composite z-score stood at 0.481. Further, the z-score in [2] is -3.53 (inactive); in assay [3], -0.144 (inactive); in assay [4], 0.47 (inactive); in assay [5], -1.81 (inactive); in [11], 0.613 (inactive); in assay [13] it was 14.6 (active). Further, the z-score is 3.47 (inactive) in assay [14]; 3.29 (inactive) in [15]; 1.35 (inactive) in [16]; 0.104 in [17]; -2.01 (inactive) in assay [18]; -0.253 (inactive) in assay [19]. Moreover, the z-score in assay [20] was -2.65.

Consider `CCOC(=O)C[C@H]1[C@H](OC(=O)c2ccc(-c3ccccc3)cc2)[C@@H](NC(=O)Cc2ccc(OC)cc2)c2cc(OCCCO)ccc2N1C(=O)c1ccccc1`, for which the composite z-score in assay [1] is 0.118; in assay [6], -0.0322; in assay [7], -0.0645; in the assay with Torsin-1A (Homo sapiens) [8], -0.36; with Torsin-1A (Homo sapiens) [9], 0.023; in assay [10], 0.265. For the same molecule, the composite z-score in [12] worked out at 0.206. For the same molecule, the z-score in [2] was -1.02 (inactive); in [3], 0.338 (inactive); in assay [4], -0.505 (inactive); in [5], -0.15 (inactive); in assay [11], -0.539 (inactive); in [13], 1.84 (inactive). Further, the z-score is -0.259 (inactive) in [14]; 0.438 (inactive) in assay [15]; 0.285 (inactive) in [16]; 1.3 in assay [17]; -1.43 (inactive) in [18]; -1.72 (inactive) in assay [19]. The z-score in assay [20] was -0.795.

Regarding `NC(=O)NCC#Cc1ccc2c(c1)[C@]1(C(=O)N2)[C@H](C(N)=O)[C@H]2C(=O)O[C@H](c3ccccc3)[C@H](c3ccccc3)N2[C@@H]1c1ccc(O)cc1`, the composite z-score in [1] was 0.0344; in assay [6] it was -0.104; in [7], 1.34; in the assay with Torsin-1A (Homo sapiens) [8], 0.2; in the assay with Torsin-1A (Homo sapiens) [9], 1; in [10], -0.41. For the same molecule, in [12], the composite z-score was determined as 1.73. Also, the z-score was -0.0803 (inactive) in [2]; -0.00225 (inactive) in [3]; 0.712 (inactive) in [4]; -0.0696 (inactive) in assay [5]; 0.0502 (inactive) in assay [11]; 0.271 (inactive) in assay [13]. In addition, the z-score is 0.436 (inactive) in assay [14]; 0.471 (inactive) in assay [15]; 0.124 (inactive) in assay [16]; 0.226 in assay [17]; 0.122 (inactive) in assay [18]; -0.519 (inactive) in assay [19]. In addition, in assay [20], the z-score is -0.479.

Consider `Cc1ccc(S[C@]2(C(=O)NCCCN(C)C)CC(=O)N(Cc3cc(C(F)(F)F)cc(C(F)(F)F)c3)[C@@H]2c2ccc(CO)cc2)cc1`, for which the composite z-score in [1] was -0.202; in assay [6], -0.529; in assay [7] it was 0.0363; with Torsin-1A (Homo sapiens) [8], -0.0089; with Torsin-1A (Homo sapiens) [9], -0.256; in assay [10], -0.664. This molecule also displayed a composite z-score in [12] of -0.506. For the same molecule, the z-score in assay [2] was -0.0481 (inactive); in [3] it was -0.617 (inactive); in [4], -0.152 (inactive); in assay [5], 1.19 (inactive); in [11] it was -0.48 (inactive); in [13], 1.24 (inactive). Besides, the z-score in assay [14] is 0.0808 (inactive); in assay [15] it was -0.0534 (inactive); in [16], 0.327 (inactive); in assay [17], 1.11; in assay [18], -0.373 (inactive); in assay [19] it was 0.414 (inactive). Further, the z-score in assay [20] is 0.942.

Turning to `N#Cc1ccc(NN2C(C(O)C(c3ccccc3)c3ccccc3)C=CC3C(=O)N(c4ccccc4)C(=O)C32)cc1` (stereo not given), the composite z-score is 0.382 in [1]; 1.21 in assay [6]; 0.204 in assay [7]; 0.604 in the assay with Torsin-1A (Homo sapiens) [8]; 0.274 with Torsin-1A (Homo sapiens) [9]; -0.634 in assay [10]. This molecule registered a composite z-score in assay [12] of 0.651. For the same molecule, the z-score in [2] was -0.919 (inactive); in assay [3], -0.731 (inactive); in assay [4], 0.243 (inactive); in assay [5] it was -0.69 (inactive); in assay [11] it was -0.0948 (inactive); in [13], 5.66 (inactive). Moreover, the z-score is 0.96 (inactive) in assay [14]; 0.891 (inactive) in assay [15]; 1.24 (inactive) in assay [16]; 0.151 in assay [17]; -1.99 (inactive) in assay [18]; -2.82 (inactive) in assay [19]. Moreover, the z-score in assay [20] is -2.49.

With `O=C1O[C@H](c2ccccc2)[C@H](c2ccccc2)N2[C@H]1[C@@H](C(=O)N1CCCCCCC1)[C@]1(C(=O)Nc3ccc(C#CCCO)cc31)[C@H]2c1ccccc1OCCO`, the composite z-score in assay [1] was determined as 2.73; in assay [6], 4.08; in [7], 2.33; with Torsin-1A (Homo sapiens) [8] it was 3.84; with Torsin-1A (Homo sapiens) [9], 3.83; in assay [10], 2.53. The composite z-score in [12] was 2.89. Moreover, the z-score is -3.61 (inactive) in assay [2]; 0.999 (inactive) in assay [3]; -0.698 (inactive) in assay [4]; -1.19 (inactive) in [5]; 0.609 (inactive) in assay [11]; 1.54 (inactive) in assay [13]. The z-score was 1.19 (inactive) in [14]; 2.13 (inactive) in [15]; 0.565 (inactive) in assay [16]; -0.319 in assay [17]; 1.31 (inactive) in [18]; 0.959 (inactive) in [19]. The z-score in assay [20] came out at 1.67.
